PubChem BioAssay (NCATS)
Active and inactive are the calls of the source. Calls come from the whole dose curve.

experiment: Cell Proliferation Assay Versus the ED40515 IL2 Independent ATL cell lines (AID 1053194); settings: ED40515 IL2-independent ATL cells
Source text: Adult T-cell leukemia (ATL) develops in individuals infected with human T-cell lymphotropic virus-1 (HTLV-1). Clinically, ATL is subclassified into four subtypes: smoldering, chronic, lymphomatous, and acute. Two autocrine loops (IL-2/IL-2Ralpha and IL-15/IL-15Ralpha) and one paracrine stimulation loop that involves IL-9 expression by ATL cells and IL-9Ralpha expression on monocytes are required to maintain viability and proliferation in the smoldering and chronic forms of the disease. These assays examined the differential response profiles for the MIPE library of approved and investigational drugs versus an IL2 dependent and independent matched ATL cell line, with the current submission examining the differential response profiles for drugs on an IL2 independent matched ATL cell line
Plate log growing ED40515 -IL2 cells: 1000cells/ well in 5uL phenol red free RPMI +5% FBS +1x p/s, Glutamine using 1536 well white griener tissue culture plates and multidrop cassette acoustic dispensing Columns 1 and 3 DMSO Columns 2 and 4, 9.2 uM Bortezomib Incubate 48 hours for celltiter glo 37C with 5%CO2 and 95% humidity with low evaporation lids Dispense 3 uL per well of cell titer glo with multidrop Incubate for 15 minutes at RT Read on VL/2 using Luminesence Wheel (Filter A)

Structure (SMILES) | Potency
OC[C@H](Cc1ccccc1)Nc1nc(Oc2ccc3c(c2)CCC3)nc2c1ncn2Cc1ccc(-c2ccccc2)cc1 | 4.69 µM (active)
Cc1ccc2c(c1)C(=O)[C@@]1(O)CCN(c3ccccc3)C1=N2 | 13.2 µM (active)
COCCNCCCn1c(C(=O)CF)c(-c2ccc(C)cc2)c2c(N)ncnc21 | 9.35 µM (active)
COc1ccccc1-c1cccc(-c2c(O)c3cc(C#N)c(Cl)cc3[nH]c2=O)c1 | 16.6 µM (active)
CCC(C)n1ncn(-c2ccc(N3CCN(c4ccc(OC[C@H]5CO[C@](Cn6cncn6)(c6ccc(Cl)cc6Cl)O5)cc4)CC3)cc2)c1=O (stereo not given in full) | 10.5 µM (active)
Cc1ccccc1C(C(=O)NC1CCCC1)N(C(=O)Cn1cnc2ccccc21)c1cccc(F)c1 (stereo not given) | 20.9 µM (active)
Cc1oncc1C(=O)Nc1ccc(C(F)(F)F)cc1 | 14.8 µM (active)
CCOc1cc(C(=O)Nc2ccc(Cl)c(-c3nc4ccccc4[nH]3)c2)cc(OCC)c1OCC | 18.7 µM (active)
CCn1c(-c2nonc2N)nc2c(C#CC(C)(C)O)ncc(OC[C@H]3CCCNC3)c21 | 33.2 µM (active)
Nc1nccc(-c2ccc3noc(-c4ccc(Cl)cc4)c3c2)n1 | 18.7 µM (active)
CCN(CCCO)CCCOc1ccc2c(Nc3cc(CC(=O)Nc4cccc(F)c4)[nH]n3)ncnc2c1 | 26.4 µM (active)
CC(C)(N)C(=O)N[C@H](COCc1ccccc1)C(=O)N1CCC2(CC1)CN(S(C)(=O)=O)c1ccccc12 | 7.43 µM (active)
CC1(C)Cc2c(-c3ccccc3)c(-c3ccc(Cl)cc3)c(CC(=O)O)n2C1 | 11.8 µM (active)
S=C(NCc1ccc2c(c1)OCO2)N1CCN(c2ncnc3c2oc2ccccc23)CC1 | 3.32 µM (active)
CC(C)(Sc1ccc(CCN(CCCCC2CCCCC2)C(=O)NC2CCCCC2)cc1)C(=O)O | 33.2 µM (active)
CCOc1ccn(-c2ccc(F)cc2)c(=O)c1C(=O)Nc1ccc(Oc2ccnc(N)c2Cl)c(F)c1 | 23.5 µM (active)
CC(C)OC(=O)C1=CN(C(=O)c2ccc(F)c(F)c2)CC(C)(C)c2c1[nH]c1ccccc21 | 11.8 µM (active)
CS(=O)(=O)c1cccc(CNc2nc(Nc3ccc4c(c3)CCC(=O)N4)ncc2C(F)(F)F)c1 | 4.69 µM (active)
O=C(NOC[C@H](O)CO)c1ccc(F)c(F)c1Nc1ccc(I)cc1F | 33.2 µM (active)
CO[C@@H]1[C@H](N(C)C(=O)c2ccccc2)C[C@H]2O[C@]1(C)n1c3ccccc3c3c4c(c5c6ccccc6n2c5c31)C(=O)NC4 | 0.743 µM (active)

Structure (SMILES) | Potency
Cc1ccc(NC(=O)c2cccc(C(C)(C)C#N)c2)cc1Nc1ccc2ncn(C)c(=O)c2c1 | 26.4 µM (active)
CC(C)(C)OC(=O)CN(Cc1ccc(Cl)cc1)Cc1ccc([N+](=O)[O-])s1 | 29.6 µM (active)
C[C@@H]1C[C@H]2[C@@H]3CCC4=CC(=O)C=C[C@]4(C)C3(F)[C@@H](O)C[C@]2(C)[C@@]1(O)C(=O)CO (stereo not given in full) | 20.9 µM (active)
CC(C)C[C@H](NC(=O)[C@@H](O)[C@H](N)Cc1ccccc1)C(=O)O | 6.62 µM (active)
NC(=O)c1ccc(I)c([N+](=O)[O-])c1 | 16.6 µM (active)
COc1ccc(CCN2CCN(CCCc3ccccc3)CC2)cc1OC | 7.43 µM (active)
NC(=O)c1ccc(-c2nc(-c3ccc4c(c3)OCCO4)c(-c3ccccn3)[nH]2)cc1 | 20.9 µM (active)
CCCCCCCc1ccc(CCc2cccc(O)c2C(=O)O)cc1 | 16.6 µM (active)
CCCc1nc2c(C)cc(-c3nc4ccccc4n3C)cc2n1Cc1ccc(-c2ccccc2C(=O)O)cc1 | 37.2 µM (active)
CCOc1cc(C=C2C(=O)N(c3ccccc3)N=C2C)cc(Cl)c1OCC(=O)OC | 29.6 µM (active)
CC[C@@H](C)[C@H](NC(=O)[C@H](CC1CCCCC1)NC(=O)c1ccno1)C(=O)N1CCC2(CCc3ccccc32)CC1 | 10.5 µM (active)
c1ccc(-c2nn3c(c2-c2ccnc4cc(OCCN5CCOCC5)ccc24)CCC3)nc1 | 26.4 µM (active)
Oc1cccc(-c2nc(N3CCOCC3)c3oc4ncccc4c3n2)c1 | 1.32 µM (active)
COc1nc(-c2ccc3c(c2)OCO3)n(-c2ccc(NC(=O)CSc3ccccc3)cc2)n1 | 23.5 µM (active)
O=C1CCCC2=C1C(c1[nH]ncc1Cl)N=C(Nc1nc3ccccc3o1)N2 (stereo not given) | 16.6 µM (active)
Cc1cc([C@@H](C)Nc2ccccc2C(=O)O)c2nc(N3CCOCC3)cc(=O)n2c1 | 20.9 µM (active)
COc1ccc(C2=N[C@H](c3ccc(Cl)cc3)[C@H](c3ccc(Cl)cc3)N2C(=O)N2CCNC(=O)C2)c(OC(C)C)c1 | 33.2 µM (active)
COc1ccc(-c2ccc3c(N4CCOCC4)nc(N4C[C@@H](C)O[C@@H](C)C4)nc3n2)cc1CO | 0.59 µM (active)
Cc1cc(Nc2nc(N[C@@H](C)c3ncc(F)cn3)ncc2Cl)n[nH]1 | 14.8 µM (active)
CCc1cc(Nc2nccc(-c3c(-c4ccc(OC)c(C(=O)Nc5c(F)cccc5F)c4)nc4ccccn34)n2)c(OC)cc1N1CCC(N2CCN(S(C)(=O)=O)CC2)CC1 | 4.69 µM (active)
